From PubChem BioAssay AID1259374 (The Scripps Research Institute Molecular Screening Center, 2018)
Out of some 650,000 compounds screened, about 5,900 (0.91%) were called active. The sample holds actives, similar compounds and a random draw of the others, so the mix is not that of the screen. A number with no mark means an inactive call. Cut-off read from the data, not from the text of the source: active = inhibition above about 50%; inactive = the rest.

Target: Microphthalmia-associated transcription factor (Homo sapiens) (UniProt O75030)
Test: MITF inhibitors, primary screen, biochemical, AlphaScreen, human (AID 1259374);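 note: 0% = vehicle wells with protein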
Settings: AlphaScreen MITF homodimerization, bead proximity signal; at 2.6 µM; hits give high values

Microphthalmia-associated transcription factor (Homo sapiens), sequence (O75030 whole entry, looked up): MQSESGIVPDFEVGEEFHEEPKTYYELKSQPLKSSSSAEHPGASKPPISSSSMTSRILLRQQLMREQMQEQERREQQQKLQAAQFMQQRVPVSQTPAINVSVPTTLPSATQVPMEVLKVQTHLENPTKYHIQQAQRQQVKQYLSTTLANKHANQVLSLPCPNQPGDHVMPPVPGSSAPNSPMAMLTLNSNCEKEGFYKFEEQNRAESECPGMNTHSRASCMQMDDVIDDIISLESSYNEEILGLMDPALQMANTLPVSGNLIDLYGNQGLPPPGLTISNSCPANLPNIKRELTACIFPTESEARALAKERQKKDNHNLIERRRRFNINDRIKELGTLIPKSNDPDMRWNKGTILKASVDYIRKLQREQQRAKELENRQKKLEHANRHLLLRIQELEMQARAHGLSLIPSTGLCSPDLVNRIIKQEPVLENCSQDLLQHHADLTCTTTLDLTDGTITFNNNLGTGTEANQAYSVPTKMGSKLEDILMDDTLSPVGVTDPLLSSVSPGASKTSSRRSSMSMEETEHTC

Row | Compound | inhibition
1 | Cc1nn(C(=O)c2cccnc2)c(C)c1Sc1ccccc1[N+](=O)[O-] | 2.63%
2 | COc1ccc(C(=O)NCCN2CCN(c3nc4c(C)c(C)ccc4s3)CC2)cc1 | 61.8% (active)
3 | CCOc1ccc(C(=O)Nc2cccc(-c3nc4cc(C)cc(C)c4o3)c2)cc1[N+](=O)[O-] | 8.35%
4 | CN(C)CCN(C)Cc1c(F)cccc1Cl | 49.6%
5 | COC(=O)c1ccccc1NC(=O)c1cc2c(=O)oc3ccccc3c2s1 | -9.64%
6 | C[C@@H](c1ccccc1)N1C(=O)[C@H]2[C@H]3[C@H](O)C=CC(=O)[C@@H]3CC[C@H]2C1=O | 17.6%
7 | O=C(Nc1nccs1)C(c1ccccc1)c1ccccc1 | -0.78%
8 | O=S(=O)(Oc1cccc2cccnc12)N1CCOCC1 | -0.47%
9 | CCNc1cc(Nc2ccccc2)c2c3c(onc13)-c1ccccc1C2=O | 15.1%
10 | COc1ccc(OC)c(CN2CCC3(CCC(CNC(C)=O)O3)CC2)c1 (stereo not drawn) | -3.91%
11 | CC(C)N(CCNc1nc(N2CCCC2CO)nc2nc[nH]c12)C(C)C (stereo not drawn) | 5.38%
12 | O=C1c2ccccc2C(=O)c2c1cccc2S(=O)(=O)N1CCCC1 | 10.2%
13 | CCNc1nc(NCC)nc(C(=O)O)n1 | 55.1% (active)
14 | Cc1cc(-n2c(C)nc3ccccc3c2=O)ccc1NS(=O)(=O)c1ccccc1 | -5.82%
15 | O=Cc1ccc(OCc2ccc([N+](=O)[O-])cc2)c(I)c1 | 9.55%
16 | O=C1NC(=S)N(Cc2ccco2)C(=O)/C1=C\c1ccc(N2CCOCC2)cc1 | 75.1% (active)
17 | CN(C)CC(C)(C)CNCc1nnc(-c2ccccc2)o1 | 56.2% (active)
18 | O=S(=O)(c1ccc(Br)cc1Cl)N1CCN(CCc2ccncc2)CC1 | 75.3% (active)
19 | CN(CCc1ccccn1)Cc1cccnc1 | 73.8% (active)
20 | O=C(COc1ccc(Cl)cc1)N/N=C/c1ccc([N+](=O)[O-])c(O)c1 | -8.51%
21 | COc1ccccc1NC(=O)Cn1cnc2sc(C(=O)Nc3nc4ccc(Br)cc4s3)c(C)c2c1=O | 17.9%

Row | Compound | inhibition
22 | CC12CCOCC1C2C(=O)Nc1ccc(N=Nc2ccccc2)cc1 (stereo not drawn) | -6.59%
23 | CCOC(=O)c1sc2nc(SCC(=O)N3CCCC3)n(Cc3ccc(C)cc3)c(=O)c2c1C | -3.14%
24 | c1cncc(CCNc2ccc3ncc(-c4cc5ccccc5o4)n3n2)c1 | 54.6% (active)
25 | O=C1C(=O)N(Cc2cccnc2)C(c2cccnc2)/C1=C(/O)c1ccccc1 (stereo not drawn) | 5.16%
26 | O=C(NNC(=O)c1cc([N+](=O)[O-])ccc1Cl)c1cccc(Cl)c1 | -0.55%
27 | Cc1ccc2nc3sc(C(=O)Nc4c[nH]c(=O)[nH]c4=O)c(N)c3cc2c1 | 0.86%
28 | COCCCN(C(=O)c1cc2ccccc2o1)C1(C(=O)Nc2ccccc2)CCCC1 | 6.26%
29 | COc1ccc(CNC(=O)CC(C)C)cc1 | 4.41%
30 | N#Cc1ccc(-c2cccnc2)nc1SCC(=O)c1ccc(Cl)cc1 | -7.18%
31 | Cc1ccc(NC(=O)C2C3C=CC4(O3)C2C(=O)N(C2CCCCCCC2)C4C(=O)NC2CCCCC2)cc1Cl (stereo not drawn) | -0.34%
32 | O=[N+]([O-])c1cccc(C(c2nnnn2-c2cccc(Cl)c2)N2CCCCC2)c1 (stereo not drawn) | 7.91%
33 | CC(C)(C)NCC(=O)Nc1c2c(nc3ccccc13)N(Cc1ccccc1)CC2 | 63.8% (active)
34 | CN(Cc1cccs1)C(=O)CC1(c2cccc(F)c2)CC(=O)N(C2CCCC2)C1=O (stereo not drawn) | 7.07%
35 | COc1cccc(NC(=O)C2CCN(S(=O)(=O)c3ccc4c(c3)oc(=O)n4C)CC2)c1 | -1.03%
36 | O=C(Cc1cccc(Cl)c1)NCc1ccccc1 | -1.38%
37 | COc1ccc(/C=C/C(=O)NCc2ccccc2OC)cc1 | -9.24%
38 | COC(=O)c1c(OCCCN(C)C)cc(=O)n2c1CCN(C(=O)c1ccc(F)cc1)CC2 | -2.23%
39 | COc1ccc(/C=C2/C(=O)NC(=O)N(c3ccccc3C)C2=O)cc1OC | 1.35%
40 | COc1ccc(S(=O)(=O)N(C)CC(=O)Nc2ccc(F)cc2F)cc1OC | -13.8%
41 | COc1ccc(/C(O)=C/c2nc3cc(C)ccc3oc2=O)cc1OC | 3.89%
42 | CCN(CC)C(=O)C1CCCN(Cc2ccccc2OC)C1 (stereo not drawn) | 16.3%

Row | Compound | inhibition
43 | N#C/C(=C/c1ccc(-c2ccc(F)cc2)o1)C(=O)N1CCCCC1 | -2.65%
44 | CCCS(=O)(=O)N1CCN=C1SCc1cccc(Cl)c1 | 18.8%
45 | c1cc2c(cc1CN1CCN(C3CCCC3)CC1)OCO2 | 62.8% (active)
46 | Cc1ccc(C2CC(c3ccc(Br)cc3)=NN2C(=O)CSc2nnc(CNC(=O)COc3ccccc3)n2C)cc1 (stereo not drawn) | -9.25%
47 | NC(=O)N/N=C1\CCCCC1c1ccccc1 (stereo not drawn) | -1.85%
48 | COc1cccc(C(C)N(C)C(=O)c2cc(COc3ccc(C(C)=O)cc3)on2)c1 (stereo not drawn) | 11.1%
49 | CC(C)Nc1cc(N2CCC3(CC2)OCCO3)c2noc3c2c1C(=O)c1ccccc1-3 | 55.8% (active)
50 | CCN(CC)C(=O)C(Cc1ccccc1)NCC(=O)Nc1ccc(C)cc1 (stereo not drawn) | 10.3%
51 | C/C(=N\NC(=O)CCCc1cc2ccccc2[nH]1)c1ccncc1 | 12.8%
52 | O=C(CCc1nnc(-c2ccccc2)o1)NC1(c2ccccc2)CC1 | -2.49%
53 | O=C(N/C(=C\c1ccccc1F)C(=O)N1CCCCC1)c1ccc([N+](=O)[O-])cc1 | 17.1%
54 | O=C1CCc2ccc(OCc3ccccc3F)cc21 | 12.2%
55 | CCOC(=O)C(NC(=O)c1ccc(N2CC3CC(C2)c2cccc(=O)n2C3)c(NC(=O)c2cc(OC)cc(OC)c2)c1)C(=O)OCC (stereo not drawn) | -6.03%
56 | C=CCNC(=O)c1sc(=S)n(CC)c1N | 60.2% (active)
57 | Cc1nc(NCCCN2CCOCC2)cc(-c2ccccn2)n1 | 12.2%
58 | N/C(=N\OC(=O)c1cccc(F)c1)c1ccc(Cl)cc1 | 17.5%
59 | CCOC(=O)/C(C#N)=C/c1ccccc1OC | -4.17%
60 | O=C(CSc1ccc2nc(-c3ccccc3)cn2n1)Nc1cccc2ccccc12 | -15.1%
61 | COCCn1nnnc1C(c1ccc(F)cc1)N1CCN(c2ccccc2OC)CC1 (stereo not drawn) | -3.53%
62 | CCc1ccccc1OCCCN1CCOCC1 | 38.5%
63 | Cc1ccccc1CN1CCC(N2CCCCC2)CC1 | 32.6%
